Screening results (PubChem BioAssay)
This is one part of a sample in which hits are shown more often than they occur.
mHTT CaM bind: disrupts binding of mutant huntingtin to calmodulin | P42858 | AlphaScreen His-mHTT/GST-CaM binding, luminescence | inhibition, % at 15 µM | 3.6% of 190,000 active;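 note: 0% = both proteins with DMSO and 100% = one protein alone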
Pf apPOL inh: Pf-apPOL DNA polymerase inhibition. Recombinant Pf-apPOL, molecular beacon fluorescence, 1.5 h. inhibition, % at 10 µM. 0.25% of 210,000 active. AID 1794808
The depositor's hits bear a star; . = no result given; + = active, no number. Cut-off read from the data, not from the text of the source: active = inhibition above about 50%; inactive = the rest.

SMILES	mHTT CaM bind	Pf apPOL inh
Oc1ccccc1N=Cc1cc(Br)cc(Br)c1O	55*	-4
O=C(NC1CCCC1)C1CCCN(c2nccnc2Sc2ccccc2)C1 (stereo unspecified)	0	-2
Cc1ccc(C)c(N2CCN(C(=O)C3CCN(c4ccncc4)CC3)CC2)c1	0	-3
Cc1cc(C)cc(NC(=O)c2cc3c(CO)cnc(C)c3oc2=N)c1	1	-2
Clc1ccc(Cn2cnc(Cl)c2Cl)cc1Cl	73*	-6
COc1cccc(C2CC(C(F)(F)F)n3ncc(C(=O)N4CCN(C)CC4)c3N2)c1 (stereo unspecified)	7	-2
Cc1[nH]c2ccccc2c1/C=N\Nc1nc2ccccc2[nH]1	+	.
Cc1ccc(C)c(CN2C(=O)C3(OCCCO3)c3ccccc32)c1	-22	-7
O=c1c2c3c(sc2nc2c4ccccc4c(N4CCOCC4)nn12)CCC3	0	-1
CNCc1cccs1	-5	.
COc1ccc(-c2nc(SCc3cccnc3)c3c(=O)n(C)c(=O)n(C)c3n2)cc1	-3	-2
CN(C)c1ccc(CN2CCc3nc(Nc4ccc5c(c4)OCCO5)ncc3C2)cc1	39	-1
CC(=O)Nc1cc(C(=O)N2CCN(c3cc(C)ccc3C)CC2)c2ccc(C)nc2c1	100*	-16
c1nc2c(c(N3CCC(N4CCCCC4)CC3)n1)CCC2	5	8
O=C1NN(c2cccc(C(F)(F)F)c2)C(=O)/C1=C/c1ccc([N+](=O)[O-])o1	98*	-1
Cc1cccc(S(=O)(=O)N2CCCC(C)(C(=O)NCc3cccc(F)c3)C2)c1 (stereo unspecified)	-2	-5
CC(=O)N1CCc2[nH]c3ccc(C(=O)N4CCN(C(C)C)CC4)cc3c2C1	14	-3
COc1ccc(OC)c(/C=c2\sc3nc(=O)c(Cc4ccccc4)nn3c2=O)c1	3	1
CSc1ccc(CNC(=O)C2c3ccccc3CC(=O)N2C(C)C)cc1 (stereo unspecified)	8	-3
O=C1NC(c2ccccc2)=NC1=Cc1ccccc1	.	3
CC(C)C1C(=O)N(Cc2cn(Cc3ccco3)nn2)CCS(=O)(=O)N1Cc1ccc(-c2ccc(Cl)c(Cl)c2)cc1 (stereo unspecified)	83*	-10
CC(=O)N(CN1C(=O)c2ccc([N+](=O)[O-])cc2C1=O)c1ccc(Oc2ccc(Cl)cc2)cc1	3	92*
O=S(=O)(c1cc(Cl)ccc1Cl)n1nnc2ccccc21	57*	0
CC(C)(C)N=C1Nc2ccccc2NC12CCCN(C(=O)Cc1ccccc1F)C2 (stereo unspecified)	65*	-2
Cc1nn(Cc2cccc(C(=O)ON=C(N)c3ccc(Cl)cc3)c2)c(C)c1Br	.	-8
SMILES	mHTT CaM bind	Pf apPOL inh
Cc1ccc(C(NC(=O)C(C)C)c2cc(Cl)c3cccnc3c2O)cc1 (stereo unspecified)	24	-10
COc1cccc(-c2nc(-c3ccsc3)c(-c3ccccc3)[nH]2)c1OC	44	-5
O=[N+]([O-])c1c(C(Cl)Cl)nn(-c2ccccc2)c1N1CCCC1	54*	-1
Cc1ccc2nc(-c3cccc(F)c3)cc(C(N)=O)c2c1	1	4
COc1ccc(NC(=O)N2CCC3(CC2)NC(=O)c2cc(C)ccc2N3C)cc1	-2	-1
CCNc1cc(N2CCCC(CCC(=O)Nc3ccccc3)C2)ncn1 (stereo unspecified)	12	-2
O=C(Cc1cc2ccccc2[nH]1)NC(C(=O)Nc1ccc2c(c1)OCCO2)c1ccccc1 (stereo unspecified)	32	-2
Cc1[nH]nc(-c2ccc(Cl)cc2)c1NC(=O)C(C)(C)C	-2	3
Cc1cccn2c(=O)c3cc(C(=O)NC4CCCC4)c(=N)n(CCCn4ccnc4)c3nc12	9	-3
O=C(CCC1CCCC1)NCC1CCCO1 (stereo unspecified)	-6	-1
C=CCNC(=O)c1c[nH]c2ccc(S(=O)(=O)N(C)c3ccc(Cl)cc3)cc2c1=O	53*	-15
O=C(Nc1ccc(Cl)cc1Cl)c1ccc(Cl)cc1Cl	-19	-8
O=C(O)c1ccccc1Nc1c([N+](=O)[O-])c(=O)oc2ccccc12	24	0
COc1nn(C)cc1C(=O)NCC1(c2ccc(F)cc2)CC1	0	-10
O=C(Nc1c2c(nn1-c1ccc([N+](=O)[O-])cc1)CSC2)c1ccc(F)cc1	34	58*
CCCn1cc2c3c(cccc31)CN(C(=O)COc1ccccc1)CC2	50*	-1
Cc1sc2nc(C3CC3)nc(N3CCN(C(=O)C4CCC4)CC3)c2c1C	2	-2
O=C(c1ccccc1)N1CCN(c2[nH]ncc2-c2ccccc2)CC1	77*	-4
O=C(CC1CCN(S(=O)(=O)c2ccc(Cl)s2)CC1)NCCCN1CCCC1=O	1	-1
CCCCC(=O)NC(c1cccs1)c1cc(Cl)c2cccnc2c1O (stereo unspecified)	28	-4
Cc1cc(=O)oc(C)c1C(=O)NCc1cccs1	14	-11
